Source: PubChem BioAssay (NCATS)
Records with an inconclusive call do not appear. Calls of active or inactive are those of the source. Calls follow the shape of the dose curve; as a rule, active = well fitted curve in the direction sought with a large enough effect; inconclusive = small, poorly fitted or top-dose-only effect, or another doubt; inactive = no such curve, though single readings can be large; an effect the other way counts as inactive or inconclusive.

Experiments:
[1] = target: ATP-dependent 6-phosphofructokinase (Trypanosoma brucei brucei) (UniProt O15648); test: qHTS Assay to Find Inhibitors of T. brucei phosphofructokinase: hit validation (AID 492961)
In short: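 Luminescence from ADP-Glo reports ADP generated as T. brucei PFK (1.25 nM) phosphorylates 0.5 mM fructose-6-phosphate using 0.1 mM ATP. Reactions ran 45 min at room temperature, pH 8.0.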

[2] = target: Ubiquitin carboxyl-terminal hydrolase 1 (Homo sapiens) (UniProt O94782); test: Inhibitors of USP1/UAF1: Pilot qHTS (AID 504865);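 also: rhodamine fluorescence freed from ubiquitin-rhodamine substrate followed over time; top concentration of the series differs between compounds; nearly all actives have a fitted effect of over 35% in size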
In short: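 Deubiquitinase activity followed as kinetic rhodamine fluorescence release from 150 nM Ub-Rho. 1 nM USP1/UAF1 with compound, after 15 min room-temperature preincubation, in HEPES pH 7.8 buffer containing TCEP, EDTA, BSA and Tween-20.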

[3] = target: Luciferin 4-monooxygenase (Photinus pyralis) (UniProt P08659); test: Biochemical firefly luciferase enzyme assay for NPC (AID 624030);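 also: purified P. pyralis luciferase at 10 nM with luciferin and ATP substrate; nearly all actives have a fitted effect of over 70% in size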
In short: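 Purified P. pyralis luciferase at 10 nM in 50 mM Tris Acetate (final), luminescence read within 5 minutes of enzyme addition to compounds. Activity normalised to PTC124 versus DMSO; concentration-response curves classed by r2, magnitude and activity.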

[4] = S16 Schwann cell viability assay (CellTiter-Glo assay) (AID 624031);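 also: cellular ATP luminescence as a viability measure; nearly all actives have a fitted effect of over 70% in size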
In short: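 Native S16 rat Schwann cells, 500-750 cells/well in DMEM with 10% FBS, dosed with compound after overnight culture and incubated 24h at 37 degree Celsius/5% CO2. Viability by CellTiter-Glo luminescence; % activity normalized to no-cell wells and DMSO-treated cells.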

[5] = S16 Schwann cell PMP22 intronic element firefly luciferase assay (AID 624032); also: nearly all actives have a fitted effect of over 30% in size
In short: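 Rat S16 Schwann cells stably carrying firefly luciferase driven by a PMP22 intronic element, in 10% FBS, treated 24 h at 37 C. ONE-Glo luminescence normalized to PTC124 control and DMSO (0%); curves classed by r2, magnitude and activity.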

3D7 = test: qHTS profiling for inhibitors of Plasmodium falciparum proliferation (AID 504749); also: nearly all actives have a fitted effect of over 60% in size; also: potency is read from the fitted curve at half-maximal effect; conditions: P. falciparum in erythrocytes, SYBR Green DNA, 72 h; series mostly up to 28.7 µM
In short: (§1)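 Each compound contacts P. falciparum-infected red blood cells for 72 h at 37 C; lysis buffer (Tris, EDTA, saponin, Triton X, SYBR Green I) is added and fluorescence measured next morning; values normalized to controls.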

7G8 = test: as above; conditions: P. falciparum in erythrocytes, SYBR Green DNA, 72 h; series mostly up to 28.7 µM
In short: as §1

AS120 = test: as above; conditions: P. falciparum in erythrocytes, SYBR Green DNA, 72 h; series mostly up to 28.7 µM
In short: as §1

ATS189 = test: as above; conditions: P. falciparum in erythrocytes, SYBR Green DNA, 72 h; series mostly up to 28.7 µM
In short: as §1

ATS95 = test: as above; conditions: P. falciparum in erythrocytes, SYBR Green DNA, 72 h; series mostly up to 28.7 µM
In short: as §1

CP192 = test: as above; conditions: P. falciparum in erythrocytes, SYBR Green DNA, 72 h; series mostly up to 28.7 µM
In short: as §1

CP194 = test: as above; conditions: P. falciparum in erythrocytes, SYBR Green DNA, 72 h; series mostly up to 28.7 µM
In short: as §1

CP201 = test: as above; conditions: P. falciparum in erythrocytes, SYBR Green DNA, 72 h; series mostly up to 28.7 µM
In short: as §1

CP203 = test: as above; conditions: P. falciparum in erythrocytes, SYBR Green DNA, 72 h; series mostly up to 28.7 µM
In short: as §1

CP211 = test: as above; conditions: P. falciparum in erythrocytes, SYBR Green DNA, 72 h; series mostly up to 28.7 µM
In short: as §1

CP237 = test: as above; conditions: P. falciparum in erythrocytes, SYBR Green DNA, 72 h; series mostly up to 28.7 µM
In short: as §1

CP238 = test: as above; conditions: P. falciparum in erythrocytes, SYBR Green DNA, 72 h; series mostly up to 28.7 µM
In short: as §1

CP260 = test: as above; conditions: P. falciparum in erythrocytes, SYBR Green DNA, 72 h; series mostly up to 28.7 µM
In short: as §1

CP262 = test: as above; conditions: P. falciparum in erythrocytes, SYBR Green DNA, 72 h; series mostly up to 28.7 µM
In short: as §1

CP266 = test: as above; conditions: P. falciparum in erythrocytes, SYBR Green DNA, 72 h; series mostly up to 28.7 µM
In short: as §1

CP268 = test: as above; conditions: P. falciparum in erythrocytes, SYBR Green DNA, 72 h; series mostly up to 28.7 µM
In short: as §1

CP291 = test: as above; conditions: P. falciparum in erythrocytes, SYBR Green DNA, 72 h; series mostly up to 28.7 µM
In short: as §1

CP305 = test: as above; conditions: P. falciparum in erythrocytes, SYBR Green DNA, 72 h; series mostly up to 28.7 µM
In short: as §1

CP315 = test: as above; conditions: P. falciparum in erythrocytes, SYBR Green DNA, 72 h; series mostly up to 28.7 µM
In short: as §1

CP325 = test: as above; conditions: P. falciparum in erythrocytes, SYBR Green DNA, 72 h; series mostly up to 28.7 µM
In short: as §1

DIV14 = test: as above; conditions: P. falciparum in erythrocytes, SYBR Green DNA, 72 h; series mostly up to 28.7 µM
In short: as §1

DIV30 = test: as above; conditions: P. falciparum in erythrocytes, SYBR Green DNA, 72 h; series mostly up to 28.7 µM
In short: as §1

Dd2 = test: as above; conditions: P. falciparum in erythrocytes, SYBR Green DNA, 72 h; series mostly up to 28.7 µM
In short: as §1

FAB9 = test: as above; conditions: P. falciparum in erythrocytes, SYBR Green DNA, 72 h; series mostly up to 28.7 µM
In short: as §1

HB3 = test: as above; conditions: P. falciparum in erythrocytes, SYBR Green DNA, 72 h; series mostly up to 28.7 µM
In short: as §1

JCK = test: as above; conditions: P. falciparum in erythrocytes, SYBR Green DNA, 72 h; series mostly up to 28.7 µM
In short: as §1

PAD = test: as above; conditions: P. falciparum in erythrocytes, SYBR Green DNA, 72 h; series mostly up to 28.7 µM
In short: as §1

PC15 = test: as above; conditions: P. falciparum in erythrocytes, SYBR Green DNA, 72 h; series mostly up to 28.7 µM
In short: as §1

PC49 = test: as above; conditions: P. falciparum in erythrocytes, SYBR Green DNA, 72 h; series mostly up to 28.7 µM
In short: as §1

SC27B = test: as above; conditions: P. falciparum in erythrocytes, SYBR Green DNA, 72 h; series mostly up to 28.7 µM
In short: as §1

TAB113 = test: as above; conditions: P. falciparum in erythrocytes, SYBR Green DNA, 72 h; series mostly up to 28.7 µM
In short: as §1

W2 = test: as above; conditions: P. falciparum in erythrocytes, SYBR Green DNA, 72 h; series mostly up to 28.7 µM
In short: as §1

Measured: Potency

Ubiquitin carboxyl-terminal hydrolase 1 (Homo sapiens), sequence (O94782 whole entry, looked up): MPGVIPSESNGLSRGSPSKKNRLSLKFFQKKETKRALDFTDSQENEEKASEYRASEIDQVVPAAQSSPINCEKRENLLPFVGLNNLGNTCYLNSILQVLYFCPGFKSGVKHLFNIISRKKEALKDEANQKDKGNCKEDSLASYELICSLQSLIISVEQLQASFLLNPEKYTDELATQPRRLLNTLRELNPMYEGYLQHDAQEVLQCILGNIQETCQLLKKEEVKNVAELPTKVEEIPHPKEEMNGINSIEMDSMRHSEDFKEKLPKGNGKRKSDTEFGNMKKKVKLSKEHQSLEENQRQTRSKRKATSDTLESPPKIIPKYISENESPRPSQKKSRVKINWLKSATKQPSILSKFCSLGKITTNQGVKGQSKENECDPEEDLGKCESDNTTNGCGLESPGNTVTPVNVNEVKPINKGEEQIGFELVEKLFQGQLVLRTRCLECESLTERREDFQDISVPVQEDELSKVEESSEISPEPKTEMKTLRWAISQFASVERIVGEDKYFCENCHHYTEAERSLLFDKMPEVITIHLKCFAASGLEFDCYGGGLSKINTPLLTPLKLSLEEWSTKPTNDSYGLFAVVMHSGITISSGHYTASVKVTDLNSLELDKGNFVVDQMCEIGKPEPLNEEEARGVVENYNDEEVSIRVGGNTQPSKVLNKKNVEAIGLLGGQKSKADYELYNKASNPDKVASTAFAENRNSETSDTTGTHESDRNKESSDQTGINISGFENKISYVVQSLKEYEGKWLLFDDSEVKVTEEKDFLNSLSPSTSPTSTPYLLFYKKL
ATP-dependent 6-phosphofructokinase (Trypanosoma brucei brucei), sequence (O15648 whole entry, looked up): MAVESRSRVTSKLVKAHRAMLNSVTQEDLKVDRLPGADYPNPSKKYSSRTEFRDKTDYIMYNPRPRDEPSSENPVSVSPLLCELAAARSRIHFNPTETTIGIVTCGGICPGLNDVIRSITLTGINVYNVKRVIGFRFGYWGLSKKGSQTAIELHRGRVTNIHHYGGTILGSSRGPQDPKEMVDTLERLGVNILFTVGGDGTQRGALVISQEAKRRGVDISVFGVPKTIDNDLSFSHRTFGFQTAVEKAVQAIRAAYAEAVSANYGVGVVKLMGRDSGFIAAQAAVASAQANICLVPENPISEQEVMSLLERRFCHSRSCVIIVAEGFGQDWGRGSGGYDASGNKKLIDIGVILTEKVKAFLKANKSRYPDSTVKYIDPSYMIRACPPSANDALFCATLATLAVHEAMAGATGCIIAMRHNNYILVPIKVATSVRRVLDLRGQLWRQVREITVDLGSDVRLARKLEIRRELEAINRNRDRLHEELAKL
Luciferin 4-monooxygenase (Photinus pyralis), sequence (P08659 whole entry, looked up): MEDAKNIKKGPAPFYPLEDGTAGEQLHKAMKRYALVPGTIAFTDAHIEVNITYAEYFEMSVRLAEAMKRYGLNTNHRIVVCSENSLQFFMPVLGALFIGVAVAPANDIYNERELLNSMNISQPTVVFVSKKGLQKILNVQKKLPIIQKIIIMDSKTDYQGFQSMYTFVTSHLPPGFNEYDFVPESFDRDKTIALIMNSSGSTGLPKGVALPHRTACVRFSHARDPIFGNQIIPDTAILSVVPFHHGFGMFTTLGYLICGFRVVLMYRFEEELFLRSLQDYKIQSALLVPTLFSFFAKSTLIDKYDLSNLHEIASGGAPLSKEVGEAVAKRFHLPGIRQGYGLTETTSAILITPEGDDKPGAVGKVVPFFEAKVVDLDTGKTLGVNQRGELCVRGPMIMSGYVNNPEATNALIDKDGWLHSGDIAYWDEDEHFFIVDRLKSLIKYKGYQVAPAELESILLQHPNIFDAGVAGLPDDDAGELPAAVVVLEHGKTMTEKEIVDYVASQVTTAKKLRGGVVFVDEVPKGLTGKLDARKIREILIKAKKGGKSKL

CCC(=O)OC1C(N(C)C)CC(C)O[C@H]1O[C@H]1[C@H](C)[C@@H](O[C@H]2CC(OC)[C@@H](O)C(C)O2)[C@H](C)C(=O)O[C@@H](CC)[C@](C)(O)[C@@H](O)[C@H](C)C(=O)[C@@H](C)C[C@]1(C)O (some centres not stated)
active: Dd2 12.6 µM | W2 6.75 µM
inactive: [1] | [2] | [3] | [4] | [5] | 3D7 | 7G8 | AS120 | ATS189 | ATS95 | CP192 | CP194 | CP201 | CP203 | CP211 | CP237 | CP238 | CP260 | CP262 | CP266 | CP268 | CP291 | CP305 | CP315 | CP325 | DIV14 | DIV30 | FAB9 | HB3 | JCK | PAD | PC15 | PC49 | SC27B | TAB113
